The list shows a part of the results. Records with an inconclusive call do not appear. Active and inactive are the calls of the source. Calls follow the shape of the dose curve; as a rule, active = well fitted activation curve with a large enough effect; inconclusive = small, poorly fitted or top-dose-only effect, or effect the other way; inactive = flat fitted curve, though single readings scatter.
Test: Confirmation Concentration-Response Assay for Cell signaling CRE-BLA (Fsk stim) - HEK293 CREB Luciferase
Settings: HEK293 CRE-luc2P, NKH477 EC10 potentiation, luminescence, 4 h
From the text: NIH Molecular Libraries Screening Centers Network [MLSCN] NIH Chemical Genomics Center [NCGC] MLSCN Grant: 1X01MH079867-01 Assay Provider: Marshall W. Nirenberg, U.S. National Heart, Lung and Blood Institute CRE Luciferase Assay Overview Memories persist for different lengths of time, from seconds or minutes to a lifetime. There are two kinds of memory: short-term memory (STM) and long-term memory (LTM). STM lasts for minutes to hours, which maybe mediated by modifications of molecules involved in synaptic functions. LTM lasts for days or longer, and may be due to the formation of new synapses or restructuring of existing synapses. LTM, but not STM, requires gene transcription and synthesis of proteins. CREB (cyclic-AMP Responsive Element Binding Protein) is one of the candidates plays an important role for enhancement of some types of LTM. CREB, a family of transcription factors, regulates the transcription of genes containing cAMP Responsive Elements (CRE). CRE is a nucleotide sequence often found in the promoter regions of genes that are binding sites for CREB. Using a luciferase reporter-gene under control of cAMP responsive element, a cell-based assay [CRE-luc2P HEK293 developed by Promega] was used to measure forskolin-induced signaling. The selected compounds were measured for their ability to modulate positively the action of EC10 NKH 477, a water soluble forskolin, on reporter gene activity. Compounds were screened in a titration series in 1536-well format. Positive modulators were identified based on the AC50 values derived from the screening data.
NCGC Assay Protocol Summary 2500 cells/5uL in DEME with 1% FBS was dispensed into 1536-well plates and cells were cultured at 37 degrees Celsius overnight. Next day 23 nL of compounds or DMSO were delivered to each well using a pin tool, and 1uL of EC10 level of NKH 477, or EC100 level of IBMX, a PDE inhibitor, in the present of NKH 477, or assay medium was added. And then the plates were incubated at 37 degrees Celsius for 4 hours. 6 uL of Bright-Glo luciferase (Promega, WI) was added to each well. After incubated at room temperature for 10min the plates were measured for luminescence intensity on a ViewLux (Perkin Elmer) detector. Keywords: NIH Roadmap, MLSCN, MLSMR, qHTS, NCGC, CRE, luciferase, reporter-gene assay.

SMILES	Potency
CC1CCc2sc3nc(N4CCN(CCO)CC4)n4ncnc4c3c2C1 (stereo not given)	12.6 µM (active)
Cc1nn(-c2ccccc2)c2sc(C(=O)N(Cc3ccco3)C(C)C(=O)NC(C)(C)C)cc12 (stereo not given)	4.47 µM (active)
CCc1nc(Nc2ccc3nccnc3c2)c2oc3ccccc3c2n1	1.26 µM (active)
Cc1nc(SCC(=O)Nc2cc(C)on2)c2c3c(sc2n1)CCCC3	4.47 µM (active)
COc1ccc(CCNC(=O)CSc2nc(C)nc3c2oc2ccccc23)cc1OC	10 µM (active)

Reference: PubChem BioAssay AID907 (National Center for Advancing Translational Sciences (NCATS), 2007)
